Experimental data from PMC5540273 (PLoS ONE, 2017).

What was measured:
Conditions in all cases: concentration: 1 μM, replicates: in singlicate; n = 1
MTOR = test system: MTOR
MUSK = test system: MUSK
MYLK2 = test system: MYLK2
MYLK4 = test system: MYLK4
MYLK = test system: MYLK
MYO3A = test system: MYO3A
MYO3B = test system: MYO3B
NDR1 = test system: T1, NDR1
T1 construct: gene STK38

NDR2 = test system: NDR2
NEK10 = test system: NEK10
NEK11 = test system: NEK11
NEK1 = test system: NEK1
NEK2 = test system: NEK2
NEK3 = test system: NEK3
NEK4 = test system: NEK4
NEK5 = test system: NEK5
NEK6 = test system: NEK6
NEK7 = test system: NEK7
NEK9 = test system: NEK9
NIK = test system: T2, NIK
T2 construct: gene MAP3K14
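Further: KINOMEscan kinase panel screen.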

Structure (SMILES)	%Inh (MTOR) [%]	%Inh (MUSK) [%]	%Inh (MYLK2) [%]	%Inh (MYLK4) [%]	%Inh (MYLK) [%]	%Inh (MYO3A) [%]	%Inh (MYO3B) [%]	%Inh (NDR1) [%]	%Inh (NDR2) [%]	%Inh (NEK10) [%]	%Inh (NEK11) [%]	%Inh (NEK1) [%]	%Inh (NEK2) [%]	%Inh (NEK3) [%]	%Inh (NEK4) [%]	%Inh (NEK5) [%]	%Inh (NEK6) [%]	%Inh (NEK7) [%]	%Inh (NEK9) [%]	%Inh (NIK) [%]
Cl.Cl.NCC(NCc1ccc(-c2ccnc3[nH]ccc23)s1)c1ccccc1 (stereo not drawn) [GSK1321565]	43	13	5	99.8	59	34	0	53	31	27	13	0	0	0	0	10	0	0	6	20
Nc1n[nH]c2cnc(-c3ccccc3)cc12 [SB-642124]	14	99.9	6	69	3	8	0	20	0	47	3	0	0	79	12	96.5	0	0	0	10
O=C(Nc1cccc(-c2nn3ncccc3c2-c2ccnc(Nc3ccccc3)n2)c1)c1c(F)cccc1F [GSK198271]	10	4	0	0	7	6	30	11	0	0	0	3	21	11	4	0	0	0	8	0
C[C@@H]1CC[C@@H](C(=O)Nc2ccccc2)CN1c1cc(-c2ccc3c(N)n[nH]c3c2)nc(N)n1 [GSK2286062]	0	0	0	5	15	33	0	13	0	7	0	1	0	4	0	7	0	0	8	0
CC(=O)Nc1nc2cnc(Nc3cc(NC(=O)c4cccc(C5(C#N)CC5)c4Cl)ccc3C)nc2s1	4	12	0	0	0	0	0	0	0	1	0	0	0	18	10	0	4	7	14	0
c1ccc(-c2cnc3nccnn23)cc1 [AH20685]	2	2	0	0	0	0	0	0	0	0	0	0	0	0	16	0	0	0	0	0
CN(C)S(=O)(=O)c1cc(-c2ccc3nccc(-c4cccc(S(N)(=O)=O)c4)c3c2)cnc1N [GSK1669921]	100	16	0	11	35	0	1	17	0	9	0	0	34	0	10	0	0	31	32	3
Clc1ccc(-c2nn3ncccc3c2-c2ccnc(Nc3ccc4c(c3)OCCO4)n2)cc1 [GW829116]	0	0	0	0	0	7	1	34	8	0	0	0	0	12	0	0	0	0	0	10
Cl.c1ccc(-c2ccc3c(Nc4ccc5[nH]ncc5c4)ccnc3c2)nc1 [GW440137]	7	7	5	11	26	36	0	8	10	1	0	0	0	11	0	13	0	0	7	10
Cc1cccc(NC(=O)Nc2ccc(Oc3ncnc4ccn(C)c34)cc2)c1	26	17	0	0	0	0	5	30	0	0	0	0	0	19	0	0	16	0	1	5
CN1CCN(CCCNc2nccc(-c3c(-c4ccc(F)cc4)nn4cc(C(F)(F)F)ccc34)n2)CC1 [GW621581]	0	0	8	0	0	0	0	10	0	10	14	0	14	0	0	0	0	11	0	18
O=C(Nc1cccc(Oc2ccc3nc(NC(=O)C4CC4)cn3n2)c1)c1ccccc1C(F)(F)F	15	11	0	0	10	0	0	26	0	0	0	9	12	26	0	9	0	0	0	0
O=C(Nc1ccccc1F)NC1CCN(c2ccnc(Nc3ccc(F)cc3)n2)CC1 [GSK1379800]	17	3	16	10	8	37	0	7	0	5	7	0	0	13	0	33	0	0	0	9
COc1ccc(-c2coc3ccc(-c4nnc(SCc5ccc(OC)c(C(F)(F)F)c5)o4)cc23)cc1	0	1	0	0	15	8	36	20	0	0	0	0	8	0	2	0	13	0	0	1
CN(c1ccc(NC(=O)Nc2cc(C(F)(F)F)ccc2F)cc1)c1ccnc(Nc2ccc(S(N)(=O)=O)cc2)n1 [GW809893]	0	95.3	65	16	0	50	37	27	11	0	0	100	0	15	26	31	20	0	37	38
CCn1c(-c2nonc2N)nc2c(C#CC(C)(C)O)ncc(OCCCCN)c21.O=C(O)C(F)(F)F.O=C(O)C(F)(F)F [GSK507274]	19	15	48	0	0	12	5	7	0	15	50	0	34	5	34	11	1	0	0	68
Cc1ccc(C(=O)Nc2ccc(Nc3ccnc4cc(-c5nccs5)ccc34)cc2O)cc1.Cl [GW494702]	6	4	11	0	0	34	6	2	9	0	40	0	0	0	3	0	0	0	0	12
CCCCc1nn2ncccc2c1-c1ccnc(Nc2ccc(N3CCN(C)CC3)cc2)n1 [GW684941]	16	98.2	41	26	4	0	0	18	0	65	62	0	53	9	14	0	0	0	0	11
